# Screening results: PubChem BioAssay, National Center for Advancing Translational Sciences (NCATS)
# Shown are actives, neighbours in structure and some others; about 12% of the full set was active somewhere.
# PI5P4Ka inh: blocks human PI5P4K alpha kinase activity | P48426 | PI5P4Kalpha enzyme, ADP-Glo luminescence, 60 min; active compounds read low | max response, % | hit rate 1.2% among 330,000; active = max response of -50% or lower; inconclusive = between -30% and -50%; inactive = -30% or higher; also: value at the top dose of about 77 µM; % is scaled to controls: 0 for no effect and ±100 for the full control effect
#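 Reactions run in 0.038 M HEPES pH 7.4, 0.28 mM EGTA, 0.1% CHAPS and 5% DMSO, with PI5P4Kalpha, substrate, compound and 5 microM ATP final, one hour at room temperature. Readout is ADP-Glo luminescence.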
# G9a inh: inhibitors of human histone lysine methyltransferase G9a | Q96KQ7 | G9a H3K9 monomethylation, AlphaScreen, 2 h | Potency, µM (titrated, usually from 102 µM), for the others: at the highest dose activity, negative = inhibition, hits mostly inhibitors | hit rate 8.8% among 350,000; also: potency is read from the fitted curve at half-maximal effect; % is scaled to controls: 0 for no effect and ±100 for the full control effect; nearly all actives have a fitted effect of over 75% in size
#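 Signal arises when biotinylated H3K9 peptide, once monomethylated, bridges streptavidin donor and antibody-captured acceptor beads. Enzyme at 20 nM was preincubated 15 min with test compounds; peptide 500 nM and SAM 20 uM then reacted for 2 h.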
# HP1b chromo inh: blocks HP1-beta chromodomain binding to methylated histone tails; AlphaScreen HP1-beta / biotin-H3K9me3 peptide binding; Potency, µM (top dose mostly 114 µM), inactives show at the top dose activity change, negative = inhibition, most hits filed as inhibitors; hit rate 0.56% among 390,000; AID 540317; also: potency is read from the fitted curve at half-maximal effect; nearly all actives have a fitted effect of over 70% in size
#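 Compound inhibition of the preformed complex between 50 nM HP1-beta and 50 nM biotinylated H3K9me3 peptide was read by AlphaScreen. Buffer was PBS pH 7.4 with 0.01% Tween-20. Incubations ran 30 min at room temperature, with 10 ug/mL donor/acceptor beads.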
# PLK1 PBD inh: inhibitors of human PLK1 polo-box domain binding; P53350; Potency, µM, for inactives: max response, negative = inhibition, hits mostly inhibitors; hit rate 2.8% among 360,000; Plk1 PBD binding of FITC phosphopeptide, fluorescence polarization; also: potency is read from the fitted curve at half-maximal effect; series mostly up to about 57 µM; % is scaled to controls: 0 for no effect and ±100 for the full control effect; nearly all actives have a fitted effect of over 65% in size
# BAZ2B inh: inhibitors of human BAZ2B bromodomain | AlphaScreen BAZ2B-H3K14Ac peptide displacement | Potency, µM (doses to about 114 µM), for the others: at the top dose activity change, negative = inhibition, actives largely listed as inhibitors | hit rate 4.4% among 360,000; also: potency is read from the fitted curve at half-maximal effect; % is scaled to controls: 0 for no effect and ±100 for the full control effect; nearly all actives have a fitted effect of over 60% in size
#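 AlphaScreen displacement: compounds (up to 110uM) incubated 30 min at room temperature with a preformed 50 nM BAZ2B/50 nM biotinylated H3K14Ac peptide complex in PBS pH 7.4 with Tween-20. Donor and acceptor beads at 10 ug/mL final added, 20 min light-protected before reading.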
# JMJD2A Tudor inh: blocks the human JMJD2A Tudor domain; Potency, µM (highest dose often 114 µM), without a hit: top-dose activity change, negative = inhibition, most hits filed as inhibitors; AlphaScreen JMJD2A-Tudor / H3K4me3 peptide binding; AID 504339; hit rate 4.4% among 390,000; also: potency is read from the fitted curve at half-maximal effect; % is scaled to controls: 0 for no effect and ±100 for the full control effect; nearly all actives have a fitted effect of over 50% in size
# Target sequence (O75164 whole entry, looked up, the tested form may be a part): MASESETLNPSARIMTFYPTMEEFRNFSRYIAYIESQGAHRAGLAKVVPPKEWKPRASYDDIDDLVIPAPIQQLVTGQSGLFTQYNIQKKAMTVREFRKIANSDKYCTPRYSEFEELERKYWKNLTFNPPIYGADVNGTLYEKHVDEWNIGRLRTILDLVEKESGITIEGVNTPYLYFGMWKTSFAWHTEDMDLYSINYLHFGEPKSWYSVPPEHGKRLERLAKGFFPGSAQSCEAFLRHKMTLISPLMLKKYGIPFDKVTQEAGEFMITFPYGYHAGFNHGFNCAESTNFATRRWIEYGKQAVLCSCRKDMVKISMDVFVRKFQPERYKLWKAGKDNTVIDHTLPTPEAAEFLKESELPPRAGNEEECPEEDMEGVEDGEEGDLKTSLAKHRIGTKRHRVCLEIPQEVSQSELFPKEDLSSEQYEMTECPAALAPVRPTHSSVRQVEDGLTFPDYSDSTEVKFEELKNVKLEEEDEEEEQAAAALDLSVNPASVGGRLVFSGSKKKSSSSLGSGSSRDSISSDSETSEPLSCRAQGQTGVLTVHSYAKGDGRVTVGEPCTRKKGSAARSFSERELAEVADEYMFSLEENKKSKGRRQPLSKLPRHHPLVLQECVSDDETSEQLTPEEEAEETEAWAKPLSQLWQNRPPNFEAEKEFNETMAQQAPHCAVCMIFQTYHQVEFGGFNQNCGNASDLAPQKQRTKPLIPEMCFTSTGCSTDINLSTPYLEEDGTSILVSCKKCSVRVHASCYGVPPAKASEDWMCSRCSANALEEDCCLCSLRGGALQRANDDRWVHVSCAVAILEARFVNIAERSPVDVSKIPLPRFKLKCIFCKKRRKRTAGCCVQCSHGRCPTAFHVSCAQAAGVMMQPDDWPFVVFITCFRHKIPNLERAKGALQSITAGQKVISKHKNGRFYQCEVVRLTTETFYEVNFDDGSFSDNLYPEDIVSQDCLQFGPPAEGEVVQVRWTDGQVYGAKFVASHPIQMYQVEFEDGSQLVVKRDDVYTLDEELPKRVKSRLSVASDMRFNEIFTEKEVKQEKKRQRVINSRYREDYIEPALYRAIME
# * marks the source's active call; other numbers are inactive results; ? = inconclusive; . = no result shown; [ ] = dose if it differs, or a comment. Unless noted, calls follow the shape of the dose curve; as a rule, active = well fitted curve in the direction sought with a large enough effect; inconclusive = small, poorly fitted or top-dose-only effect, or another doubt; inactive = no such curve, though single readings can be large; an effect the other way counts as inactive or inconclusive.
SMILES,PI5P4Ka inh,G9a inh,HP1b chromo inh,PLK1 PBD inh,BAZ2B inh,JMJD2A Tudor inh
CNC(=S)NNc1nc(C)cc(C)n1,-5,1.3µM*,79µM*,-9%,-17%,?
O=C(c1cccc(Br)c1)N1CCCc2ccccc21,0,.,80%,-10%,-5%,-1%
COc1ccc(C2CC(c3cccs3)=NN2C(=O)CCC(=O)O)cc1 (stereo unspecified),-4,-74%,29%,0%,-1%,-6%
Cc1nc(NC(=O)CSc2nnc(-c3ccccc3)c(-c3ccccc3)n2)c(Cl)cc1Cl,2,?,12%,2%,?,-29%
Nc1[nH]c(C(=O)c2ccccc2)c(-c2c(F)cccc2F)c1C(=O)c1ccc(Cl)c(Cl)c1,-6,.,.,-11%,.,.
O=C(NNc1ccc([N+](=O)[O-])cc1[N+](=O)[O-])c1ccco1,-30,40µM*,?,-21%,40µM*,?
C[N+]1(CCC(=O)c2ccccc2)CCCCC1,3,2µM*,?,12µM*,-2%,?
Cc1ccc(NC2CCCN(C(=O)c3cn(C)c4ccccc34)C2)cc1C (stereo unspecified),9,?,-14%,-6%,?,25µM*
COC(=O)C1=C(C(=O)OC)[C@@H]2N(C)c3ccc(OC)cc3[C@@]23C[C@@H](C(=O)OC)N(C(=O)C2CCC2)C3=N1,0,?,?,-8%,11µM*,25µM*
Cc1ccc([N+](=O)[O-])cc1S(=O)(=O)N1CCC(C)CC1,-2,56µM*,?,38µM*,-31%,-14%[11.4 µM]
COc1ccc(NC(=O)C2C3C=CC4(O3)C2C(=O)N(CCCN2CCCCC2)C4C(=O)NC2CCCC(C)C2C)cc1 (stereo unspecified),-2,45µM*,3%,-17%,-1%,-18%
CCCNC(=O)C1(C)CCCN(CCOc2ccccc2)C1 (stereo unspecified),-1,.,.,-7%,.,.
C=CCSc1nnc(-c2sc(-c3ccccc3)nc2C)n1C,0,13%[59 µM],42%,0%,-1%,8%
CS(=O)(=O)N1CCCCC1c1cc(C(=O)Nc2cccc3c2CCCC3)no1 (stereo unspecified),-11,.,.,-13%,.,.
CN1Cc2sc(NC(=S)NC(=O)c3ccccc3)c(C#N)c2CC1(C)C,?,10µM*,?,13µM*,45µM*,35µM*
COC(=O)c1c(NC(=O)CCC(=O)O)sc(Cc2ccccc2)c1C,-1,-25%,61%,?,?,3%[11.4 µM]
Cc1ccccc1OCC(=O)Nc1ccc(S(=O)(=O)N(Cc2ccccc2)c2ccccc2)cc1,.,-6%[59 µM],41%,.,-4%,79µM*
COC1CCC2(C)C(=CCC3C4CC(O)CC4(C)CCC32)C1 (stereo unspecified),1,.,28%,-3%,.,-6%
Cc1ccc(C2NC(=O)NC3=C2CCc2ccccc23)cc1 (stereo unspecified),.,10µM*,23%,-6%,-16%,-16%
CCN1CCCC1CNS(=O)(=O)c1cccc(C(F)(F)F)c1 (stereo unspecified),1,45µM*,17%,-4%,2%,1%
CCOc1ccc(CNC(=O)Nc2ccccc2)cc1,2,18%,7%,2%,-5%,-7%
Cc1nc(C/C(=N\N)c2ccc(O)cc2O)cs1,0,32µM*,8%,-25%,-22%,-17%
Cc1ccc(C)c(NC(=O)Cn2cnc3nc4c(cc3c2=O)CCCC4)c1,.,9%[59 µM],19%[57 µM],.,2%,-5%
Cc1cc(=O)n2[nH]c(COc3ccccc3)nc2n1,3,40µM*,32%,1%,6%,2%
Cc1ccc(/C=C/C2=NN(Cc3ccccc3)C(=O)CC2)cc1,-4,15%,57%,2%,2%,7%
OC(COCc1ccco1)CN1CCN(C(c2ccccc2)c2ccccc2)CC1 (stereo unspecified),8,-159%,28µM*,-2%,35µM*,1.3µM*
Cc1ccc(-c2nc(CS(=O)CC(=O)NCCc3ccc(Cl)cc3)c(C)o2)cc1 (stereo unspecified),.,-36%[59 µM],16%,.,?,-25%
S=C(NCCCc1cnc[nH]1)NCCN(Cc1ccc(Cl)c(Cl)c1)c1ccc(Br)cn1,.,.,.,.,.,56µM*
O=C(Nc1ccc2c(c1)OCO2)N1CCCc2ccccc21,7,56µM*,15%,-11%,-16%,-7%
COc1ccc(NC(=O)c2cc3c(C)nn(-c4ccccc4)c3s2)c(OC)c1,.,-5%[59 µM],43%,.,-36%,10%
